Assay outcomes from PubChem BioAssay.
A selection: hits, their analogues and other compounds. The true share with any hit is near 19%.
TDP1 cell CPT: growth inhibition of DT40 Tdp1-/-;hTDP1 cells with camptothecin (screen for TDP1 inhibitors). chicken DT40 Tdp1-/-;hTDP1 cells + 20 nM CPT, ATP luminescence, 48 h. Potency, µM (top dose mostly 46.2 µM), hits mostly inhibitors. hit rate 12% among 420,000. AID 686979; note: nearly all actives have a fitted effect of over 55% in size
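Chicken DT40 Tdp1-/- cells stably complemented with human TDP1 were seeded at 400 cells/well in medium containing 20 nM camptothecin, exposed to pin-transferred compounds, and grown at 37 °C for at least 48 hr. Viability was read as ATP luminescence.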
TDP1 cell noCPT: qHTS for Inhibitors of human tyrosyl-DNA phosphodiesterase 1 (TDP1): qHTS in cells in absence of CPT; DT40 Tdp1-/- hTDP1 cells, no CPT, ATP luminescence, 48 h; Potency, µM (series often up to 46.2 µM), hits mostly inhibitors; AID 686978, 2013; hit rate 15% among 420,000; note: nearly all actives have a fitted effect of over 55% in size
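Cells were dispensed at 400 per well, compounds added by pin tool, plates incubated ≥48 hr at 37 °C, then CellTiter-Glo added for 30 min at room temperature before luminescence reading. Line: DT40 Tdp1-/- complemented with hTDP1; camptothecin omitted.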
HT1080NT lethal: kills 2HG-producing HT-1080-NT fibrosarcoma cells; HT-1080-NT fibrosarcoma viability, CellTiter-Glo ATP luminescence, 48 h; Potency, µM (doses to about 46.1 µM), most hits filed as cytotoxic; hit rate 1.6% among 360,000;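 note: NT is the 2HG producing partner of a matched IDH1 knockdown line; nearly all actives have a fitted effect of over 55% in size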
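Fibrosarcoma NT cells, 750 per well in 5% FBS RPMI, were exposed to compound for 48 hours. Viability: CellTiter-Glo luminescence.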
IL1B secr inh: blocks inflammasome-driven IL-1 beta release. THP-1 LPS/ATP IL-1B secretion, AlphaLISA, 16 h; active compounds read low. activity change, % at 57.5 µM. hit rate 4.7% among 360,000; in the data active = activity change below about -50%; inconclusive = mostly about -30% to -49%
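THP-1 cells pretreated 1 hr with compounds (up to 57.5 uM final), then stimulated with LPS (250 ng/mL final) plus ATP (1.25 mM final); secreted IL-1B measured by AlphaLISA after 16 hr, decreased signal indicating inhibition.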
HT1080 IDH1KD tx: kills HT-1080 cells with IDH1 knockdown. hit rate 2% among 360,000. Potency, µM (top dose mostly 46.1 µM), usual class: cytotoxic. AID 686971. HT-1080 IDH1 knockdown viability, ATP luminescence, 48 h
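% activity derives from luminescence (CellTiter-Glo), normalised to DMSO and no-cell wells. HT-1080-IDH1KD cells, 750/well, had 48 h compound exposure at 37 °C.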
Numbers stand for hits; - = inactive; ? = inconclusive; . = no result shown; [ ] = remark or other dose. Unless noted, calls come from the whole dose curve; as a rule, active = well fitted curve in the direction sought with a large enough effect; inconclusive = small, poorly fitted or top-dose-only effect, or another doubt; inactive = no such curve, though single readings can be large; an effect the other way counts as inactive or inconclusive.

SMILES	TDP1 cell CPT	TDP1 cell noCPT	HT1080NT lethal	IL1B secr inh	HT1080 IDH1KD tx
CCOc1ccc(S(=O)(=O)N2CCN(C(=O)c3ccco3)CC2)cc1	-	-	-	-	-
CCC1CN(C(=O)Nc2ccc(Br)cc2F)c2ccccc2S1 (centres undefined)	-	?	.	.	.
C=CCOc1c(OC)cc(/C=N/Nc2cccc(C(=O)O)c2)c(Br)c1Br	16µM	16µM	?	-	?
O=C(CSc1nc2c([nH]c3ccccc32)c(=O)n1-c1ccccc1F)Nc1cccc(C(F)(F)F)c1	20.6µM	16.4µM	.	.	.
CC(C)c1cc(C(=O)N2CCCC(Nc3ccc(F)cc3)C2)n[nH]1 (centres undefined)	?	?	-	-	-
Cc1cc2cc(CN(CC3CCCO3)C(=S)Nc3ccccc3)c(=O)[nH]c2cc1C (centres undefined)	6.5µM	5.8µM	12µM	-	?
O=c1oc2ccccc2n1CCn1c2ccccc2c2nc3ccccc3nc21	16µM	5.8µM	-	-	-
COc1cc(/C=N/NC(=O)c2sc(N)c(C#N)c2C)ccc1O	?	15µM	-	-90	-
O=C1C=C(c2ccc3cc[nH]c3c2)C[C@@H](c2ccc3c(c2)OCO3)C1	1.8µM	10µM	18µM	-	-
Cc1nc(Nc2nc(-c3ccccc3)cc(=O)[nH]2)nc2ccccc12	21µM	16µM	?	-65	18µM
O=S(=O)(c1ccccc1)N1CCC2(CC1)CN(c1ccccc1)C2	-	?	.	.	.
COCCCNc1nc2ccccc2nc1NS(=O)(=O)c1cccc(Cl)c1	?	?	-	-	-
Cc1cc(C)c(OCC(=O)Nc2ccc(S(=O)(=O)N3CCCC3)cc2)c(C)c1	?	?	?	-	-
O=C(CCl)N1CCN(S(=O)(=O)c2ccc3c(c2)OCCCO3)CC1	5.17µM	3.66µM	-[9.24 µM]	-96.4	?
Cc1cccc(C)c1OCC(O)Cn1c2ccccc2c2ccccc21 (centres undefined)	?	21µM	-	-	?
FC(F)(F)c1ccc(-c2cccc3c2C2CC3CCN2Cc2ccc3c(c2)OCO3)cc1 (centres undefined)	?	16µM	?	-	-
CC(C)(C(=O)c1ccccc1)/[N+]([O-])=C/c1ccccc1F	-	-	-	-	-
O=C(Nc1ccc(F)cc1F)c1cc(-c2ccccc2O)no1	-	-	.	.	.
CC(=O)C1CCC2C3CC(C)=C4CC(O)CCC4(C)C3CCC12C (centres undefined)	-	21µM	?	-99	?
Cc1ccc(-c2noc(C3CCCN(C(=O)c4ccccc4Br)C3)n2)cc1 (centres undefined)	?	20.6µM	-	-	?
Cc1ccc2c(COC(=O)C3CC(=O)N(c4ccc5c(c4)OCCO5)C3)cc(=O)oc2c1 (centres undefined)	-	-	-	-	-
O=c1cc(-c2ccco2)oc2ccccc12	?	-	-	?	-
COc1ccc(CNc2ncnc3ccc(-c4ccccc4CN(C)C)cc23)c(OC)c1	21µM	10µM	.	.	.
CCCCOC(=O)c1ccc(NS(=O)(=O)c2c(C)nc3scc(C)n3c2=O)cc1	13µM	23.1µM	.	.	.
Cc1ccc(C2C3CN(C(C)C)CC=C3C(C#N)=C(N)C2(C#N)C#N)cc1 (centres undefined)	16µM	13µM	-	-	-
SMILES	TDP1 cell CPT	TDP1 cell noCPT	HT1080NT lethal	IL1B secr inh	HT1080 IDH1KD tx
COc1ccc(OC)c(NS(=O)(=O)c2ccc(-c3coc(C)n3)cc2)c1	?	?	-	-	-
CC1(C)CC(=O)C=C(c2cccc(O)c2)C1=O	-	-	-	-	-
CCN(CCCNC(=O)CCCn1c(=O)[nH]c2ccccc2c1=O)c1cccc(C)c1	?	21µM	-	?	-
COc1ccc(-c2nnc(COc3ccc4ccccc4c3)o2)cc1OC	-	?	-	-	-
Cc1csc(NC(=O)c2ccc(S(=O)(=O)N3CCCC3)cc2)n1	?	-	-	-	-
c1ccc(-n2ncc3c(NCCCN4CCOCC4)ncnc32)cc1	-	-	-	-	-
COc1cc(CCNC(=O)c2ccc3c(c2)c(C)c(C)n3Cc2cccc(C)c2)cc(OC)c1OC	7.31µM	5.17µM	.	.	.
O=C(CN(c1cccc(Br)c1)S(=O)(=O)c1ccccc1)N1CCc2ccccc2C1	15µM	15µM	.	.	.
